# Test results as given in ChEMBL document CHEMBL3988442, “University of Dundee, Small-Polar-MMV Screening Library” (2021).
# Screen size: about 69,000 compounds; about 1,000 (1.4%) showed an effect of 50% or more. Many of the other results were omitted from the sample, so strong results are more common in it than they were.
# System: Leishmania donovani
# Assay: Leishmania intramacrophage assay
# Format: functional, organism-based
# Set-up: scale not given: in the data most compounds retested in dose-response had high values
compound,measurement,setting,value
CCC(C)NC(=O)Cc1c(C)nc2c(c1C)c(=O)[nH]n2C (stereo not drawn),Percent Effect,"30 µM, 30.03 µM",-5.579%
COc1cc(C(=O)N2CCCC(CNS(C)(=O)=O)C2)cc(OC)c1C (stereo not drawn),Percent Effect,"30 µM, 30.03 µM",16.86%
CN(C)CC1CN(Cc2ccc(F)cc2)Cc2nccn2C1.O=C(O)C(F)(F)F.O=C(O)C(F)(F)F (stereo not drawn),Percent Effect,"30.3 µM, […]",6.472%
N#Cc1ccc(CNC2CCN(CCc3ccncc3)CC2)cc1,Percent Effect,"30.3 µM, […]",19.38%
CC(NC1CCN(CCc2ccncc2)CC1)c1cnn(C(C)C)c1 (stereo not drawn),Percent Effect,"30.3 µM, […]",6.548%
Cc1cccc(CNC2CCN(CCc3ccncc3)CC2)c1C,Percent Effect,"30.3 µM, […]",74.34%
COC(=O)C(O)C1CCN(CCc2ccncc2)CC1 (stereo not drawn),Percent Effect,"30.3 µM, […]",9.422%
COc1ccc(CNC2CCN(CCc3ccncc3)CC2)cc1O,Percent Effect,"30 µM, 30.03 µM",9.899%
c1cc(CCN2CCC(NCc3ccsc3)CC2)ccn1,Percent Effect,"30.3 µM, […]",31.06%
Cc1ccc(CNC2CCN(CCc3ccncc3)CC2)s1,Percent Effect,"30 µM, 30.03 µM",45.1%
Cc1ccc(CNC2CCN(CCc3ccncc3)CC2)cc1C,Percent Effect,"30 µM, 30.03 µM",92.66%
Clc1cccc(CNC2CCN(CCc3ccncc3)CC2)c1,Percent Effect,"30.3 µM, […]",59.66%
Oc1cccc(CNC2CCN(CCc3ccncc3)CC2)c1,Percent Effect,"30.3 µM, […]",7.34%
CCCN1CCC(NCc2ccncc2)CC1,Percent Effect,"30.3 µM, […]",-7.602%
CSc1ccc(CNC2CCN(CCc3ccncc3)CC2)cc1,Percent Effect,"30.3 µM, […]",85.89%
CC1(c2ccccc2)CCC(=O)N(CCN2CCCOC2=O)C1 (stereo not drawn),Percent Effect,"30.3 µM, […]",-24.18%
CN(C)C(=O)CN1CCN(C(=O)c2cnn(-c3ccccc3Cl)c2)CC1,Percent Effect,30 µM,13.32%
CC(C)Cc1ccc(S(=O)(=O)Nc2ccc(=O)n(C)c2)cc1,Percent Effect,"30 µM, 30.03 µM",40.75%
CCOCCN1CCN(c2ccc(C#N)cn2)CC1CC (stereo not drawn),Percent Effect,"30.3 µM, […]",26.65%
COCCN1CCC(NCc2ccc(Cl)cc2)C1 (stereo not drawn),Percent Effect,30 µM,10.13%
Fc1ccc(CNC2CCN(CCc3ccncc3)CC2)cc1F,Percent Effect,"30.3 µM, […]",73.28%
CC(CNC1CCN(Cc2ccncc2)CC1)c1ccc(F)cc1F (stereo not drawn),Percent Effect,"30.3 µM, […]",10.91%
O=S(=O)(c1ccccc1)N1CCC2(CCCN2Cc2ccc(Cl)cc2)C1 (stereo not drawn),Percent Effect,"30.3 µM, […]",36.08%
CCCc1cc(NCCCC2CCOC2)n2nccc2n1 (stereo not drawn),Percent Effect,"30.3 µM, […]",32.07%
O=C(Cc1nc(-c2ccncc2)n[nH]1)NCCCN1CCOCC1,Percent Effect,"30.3 µM, […]",58.11%
O=C1CCC(=O)N1CCN1CCC(=Cc2ccccc2)CC1,Percent Effect,"30.3 µM, […]",5.63%
O=C(O)C(F)(F)F.O=C(O)C(F)(F)F.O=C(O)CN1CCCC2(CCN2Cc2cccc(F)c2)C1 (stereo not drawn),Percent Effect,"30.3 µM, […]",-0.8696%
O=C(CCn1ccc2cc(Br)ccc21)NC[C@@H]1CCCN2CCCC[C@H]12,Percent Effect,"30.3 µM, […]",94.12%
Cc1nc(CN2CCO[C@H]3CN(C(=O)c4cccn4C)C[C@H]32)cs1,Percent Effect,"30.3 µM, […]",20.02%
CCCN1CC[C@@H]2[C@@H](CO[C@H]2CNC(=O)c2nccn2C)C1.O=C(O)C(F)(F)F,Percent Effect,"30.3 µM, […]",42.84%
O=c1[nH]nc(CNCc2ccc(OC34CCCN(CC3)C4)cc2)[nH]1 (stereo not drawn),Percent Effect,"30.3 µM, […]",39.69%
CC(NCc1ccc(OCC(N)=O)cc1)c1ccc(Cl)c(Cl)c1.Cl (stereo not drawn),Percent Effect,"30.3 µM, […]",12.13%
CSc1cccc(NC(=O)CCC(=O)Nc2nccs2)c1,Percent Effect,"30.3 µM, […]",36.02%
c1nc2c(c(NC3COC4(CCCC4)C3)n1)CCNCC2 (stereo not drawn),Percent Effect,"30.3 µM, […]",-7.058%
Nc1nnc(CCCNC(=O)c2ccc(C3CCCNC3)cc2)s1 (stereo not drawn),Percent Effect,"30.3 µM, […]",51.22%
CN(C)C[C@@H]1CN(Cc2ccccc2C#N)C[C@@H]1CO,Percent Effect,"30.3 µM, […]",-11.66%
COC(C)(C)CC(C)NCc1cc(-c2ccco2)on1 (stereo not drawn),Percent Effect,"30.3 µM, […]",-19.81%
CN1CCN([C@@H]2CN(C(=O)CCOc3ccccc3)C[C@H]2O)CC1,Percent Effect,"30.3 µM, […]",23.88%
Cc1c(C)n(Cc2ccncc2)c2nc3c(c(N)c12)CCCCCC3,Percent Effect,"30.3 µM, […]",6.52%
CCN(C(=O)c1ccc(-n2ncc(C#N)c2N)cc1)C1CCCC1,Percent Effect,"30 µM, 30.03 µM",36.15%
Cc1nc(CN2CCc3ncnc(-c4ccccc4)c3CC2)cs1.O=C(O)C(F)(F)F,Percent Effect,"30.3 µM, […]",41.98%
Cc1csc2c(N3CCC(NCCCC4CCOC4)CC3)ncnc12 (stereo not drawn),Percent Effect,"30.3 µM, […]",10.77%
Cc1nnc(CCNC2CCN(c3ncnc4c(C)csc34)CC2)s1,Percent Effect,"30 µM, 30.03 µM",49.19%
NCc1ccccc1Sc1ccc(O)cc1.O=C(O)/C=C\C(=O)O,Percent Effect,"30.3 µM, […]",18.14%
C/N=C1/c2cc3cc(OC)ccc3n2CCN1C,Percent Effect,"30.3 µM, […]",-16.2%
Cc1ccc(O)c(CNC2CCc3nc(C(C)C)nn3C2)n1 (stereo not drawn),Percent Effect,"30 µM, 30.03 µM",0.7212%
O=C(c1cccnc1)N1CCC2(CNS(=O)(=O)c3cnccc3O2)C1 (stereo not drawn),Percent Effect,"30.3 µM, […]",9.418%
O=c1cc(N2CCc3ccccc3C2)cnn1CCC1CCOC1 (stereo not drawn),Percent Effect,"30.3 µM, […]",44.37%
CS(=O)(=O)N1CCC[C@]2(C[C@@H](Oc3ncccc3F)CO2)C1.O=C(O)C(F)(F)F,Percent Effect,"30 µM, 30.03 µM",22.25%
Cl.c1cc(NCc2ccncc2)nc(C2CCCNC2)c1 (stereo not drawn),Percent Effect,"30.3 µM, […]",20.7%
O=C(Nc1cc(C(F)(F)F)c[nH]c1=O)C1CCCO1 (stereo not drawn),Percent Effect,"30.3 µM, […]",65.61%
O=C(c1ccc(O)c(Cl)c1)N1C[C@@H](CN2CCCCCC2)[C@@H](CO)C1,Percent Effect,"30.3 µM, […]",-29.45%
CN(C(=O)c1ccc(OCC(F)F)nc1)c1ccc2c(c1)CCO2,Percent Effect,"30.3 µM, […]",3.527%
CCOCCC(=O)N(C)CC1Cc2ccccc2CN1C (stereo not drawn),Percent Effect,"30.3 µM, […]",29.01%
CC(C)Cc1cc(CC2(NCc3ccco3)COC2)no1,Percent Effect,"30.3 µM, […]",63.35%
Cc1nn(C)c(C)c1CN1CCCC1c1nccc(CN(C)C)n1 (stereo not drawn),Percent Effect,"30.3 µM, […]",3.97%
CN(C)C(=O)CC1CC2(CCN(CC3CC3)CC2)Oc2ccccc21.O=C(O)C(F)(F)F (stereo not drawn),Percent Effect,"30.3 µM, […]",9.368%
COc1cccc(CCC(=O)N2CCC[C@@H](N)[C@@H]2c2ccccc2F)c1.Cl,Percent Effect,"30.3 µM, […]",36.93%
CCn1nccc1CN(C)C(=O)Cn1cc2c(n1)c(C)nn2CC,Percent Effect,"30.3 µM, […]",72.98%
COc1ccc(CN2C[C@@H](CN(C)C)[C@@H](CO)C2)c(Cl)c1OC,Percent Effect,"30.3 µM, […]",52.59%
O=C(Cn1ccc2ccc(Br)cc21)NC[C@@H]1CCCN2CCCC[C@H]12,Percent Effect,"30 µM, 30.03 µM",-30.69%
Cc1csc(CCNC(=O)N2CCC(NC(=O)OC(C)(C)C)CC2)n1,Percent Effect,"30.3 µM, […]",-5.066%
CO[C@H]1CN(C(=O)c2cccnc2)[C@@H]2CCCO[C@H]12.O=C(O)C(F)(F)F,Percent Effect,"30.3 µM, […]",4.595%
CSCC(C)(O)CNS(=O)(=O)c1cccc(Cl)c1 (stereo not drawn),Percent Effect,"30.3 µM, […]",18.54%
Cc1nc(C)c(C)c(N2CCC(NCCOc3ccccc3)CC2)n1,Percent Effect,"30.3 µM, […]",58.55%
CNC(=O)c1nc(CC(=O)Nc2cccc(C(F)(F)F)c2)no1,Percent Effect,"30.3 µM, […]",-13.79%
COc1c(C2CCCN2C(=O)c2c[nH]c3ncccc23)c(C)nn1C (stereo not drawn),Percent Effect,"30 µM, 30.03 µM",-19.02%
Cn1cc(-c2cc(-c3cnn(C)c3)n(CC(=O)NC3CC3)n2)cn1,Percent Effect,"30.3 µM, […]",-1.984%
CC(=O)Nc1nc(CNc2ccccc2CCC(F)(F)F)cs1,Percent Effect,"30.3 µM, […]",-4.538%
Fc1cccc(Nc2nc(N3CCCC3)nc3c2CNCC3)c1,Percent Effect,"30.3 µM, […]",99.78%
CCc1nnc(CNC2CCN(c3ncnc4c(C)csc34)CC2)s1,Percent Effect,"30.3 µM, […]",52.55%
CCc1ccc(-c2cc(C(F)(F)F)nc(N3CCC(N)CC3)n2)cc1,Percent Effect,"30.3 µM, […]",44.83%
CCc1ncnc2c1CCN(CC(=O)N(C)C)CC2.O=C(O)C(F)(F)F,Percent Effect,"30.3 µM, […]",4.143%
C[C@@H]1CN(Cc2nc(Cc3ccccc3F)no2)C[C@H](C)O1,Percent Effect,"30.3 µM, […]",14.95%
CCO[C@@H]1CO[C@@]2(CCCN(C(=O)c3ccc(OC)c(F)c3)C2)C1,Percent Effect,"30 µM, 30.03 µM",6.334%
CCS(=O)(=O)N1CCOC2(CCCN(c3ccc(C)nn3)C2)C1.O=C(O)C(F)(F)F (stereo not drawn),Percent Effect,"30 µM, 30.03 µM",11.03%
Cc1nccn1Cc1nnc(C2CCN(c3ccncc3F)CC2)n1C,Percent Effect,"30.3 µM, […]",4.988%
c1ccc(Oc2cccc(OC34CCCN(CC3)C4)c2)cc1 (stereo not drawn),Percent Effect,"30.3 µM, […]",65.6%
Cc1c(C)n(Cc2ccccn2)c2nc3c(c(N)c12)CCCCC3,Percent Effect,"30.3 µM, […]",38.18%
O=C(CCOCc1ccccc1)NS(=O)(=O)N1CCOc2ccccc21,Percent Effect,"30.3 µM, […]",54.49%
COCCN1CC[C@@H]2OC[C@H](C(=O)N(C)Cc3ccccn3)C[C@@H]2C1,Percent Effect,"30.3 µM, […]",34.37%
Cn1cnc2c(-c3cccnc3)nc(C3CCN(S(C)(=O)=O)CC3)cc21,Percent Effect,"30.3 µM, […]",18.38%
Clc1ccc2nc(N3CCC(NCCCC4CCOC4)CC3)sc2c1 (stereo not drawn),Percent Effect,"30.3 µM, […]",61.31%
OC(CNc1ncnc2c1CCNCC2)C(F)(F)F (stereo not drawn),Percent Effect,"30.3 µM, […]",26.97%
Cc1csc(CCCNC(=O)NC2CC(=O)N(C(C)(C)C)C2)n1 (stereo not drawn),Percent Effect,"30.3 µM, […]",22.59%
CCNC(=O)C1CCCN(c2ccc3ccc(F)cc3n2)C1 (stereo not drawn),Percent Effect,"30.3 µM, […]",4.617%
COc1cc(CN[C@@H]2COC[C@H]2Cc2cc(C)no2)cc(OC)c1.O=C(O)CC(O)(CC(=O)O)C(=O)O,Percent Effect,"30.3 µM, […]",4.158%
Cc1nc(COC(=O)c2cccc3c2OCCO3)no1,Percent Effect,"30.3 µM, […]",59.03%
Cc1nc(C2CCN(C(=O)c3cc(C4CC4)[nH]n3)CC2)no1,Percent Effect,"30.3 µM, […]",23.74%
O=C(NCCNc1ncccn1)N1CCCC1c1ccc(F)cc1 (stereo not drawn),Percent Effect,"30.3 µM, […]",15.04%
CCNC(=O)[C@@H]1C[C@@H](N)CN1Cc1ccc(Sc2ccc(C)cc2)o1,Percent Effect,"30.3 µM, […]",97.85%
O=C(CCN1CCCC(CO)(CC2CC2)C1)NCc1cccc(Cl)c1 (stereo not drawn),Percent Effect,"30.3 µM, […]",10.86%
CNS(=O)(=O)c1ccc(CNC(=O)N(CC(C)C)C(C)C)cc1,Percent Effect,"30.3 µM, […]",-6.25%
O=C(O)C(F)(F)F.O=C(c1ccccc1)N1CCC[C@]2(C[C@@H](Oc3ncccc3F)CO2)C1,Percent Effect,"30.3 µM, […]",-17.71%
CO[C@H]1CN(C(=O)c2ccc(-c3ccccc3)[nH]2)CC[C@H]1N,Percent Effect,"30.3 µM, […]",45.29%
CCc1nc(NC2CC(=O)N(CC3CCCCC3)C2)ncc1C (stereo not drawn),Percent Effect,"30.3 µM, […]",15.64%
Cn1cc(C2CN(C(=O)Cc3coc(-c4ccccc4)n3)CCO2)cn1 (stereo not drawn),Percent Effect,"30.3 µM, […]",1.481%
COc1ccccc1CCN(C)C(=O)NC(C)c1nncn1C (stereo not drawn),Percent Effect,"30 µM, 30.03 µM",13.36%
